This is one part of a sample in which hits are shown more often than they occur.
Pin1 inhibitor: inhibitors of human Pin1 | Q13526 | Pin1 FP peptide displacement, HiFluor488, 10 min | Potency, µM (titrated, usually from 115 µM), for the others: at the highest dose activity, negative = inhibition, usual class: inhibitors | 0.009% of 390,000 active; active = well fitted inhibition curve with a large enough effect in the polarisation, with a control signal flat, not every such curve was filed as active; inconclusive = small, poorly fitted or top-dose-only effect, or effect the other way, or a change in a side signal; inactive = no such curve, though single readings can be large or run the other way; the % refers to the polarisation; also: potency is read from the fitted curve at half-maximal effect; % is scaled to controls: 0 for no effect and ±100 for the full control effect
Target sequence (Q13526 whole entry, looked up): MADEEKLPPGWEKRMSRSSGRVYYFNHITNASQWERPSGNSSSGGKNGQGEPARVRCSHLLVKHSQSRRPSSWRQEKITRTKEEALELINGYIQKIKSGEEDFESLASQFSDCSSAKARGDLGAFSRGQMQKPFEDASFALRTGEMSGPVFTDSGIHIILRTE
Tb PFK inh-1: blocks T. brucei phosphofructokinase. O15648. T. brucei PFK, ADP-Glo luminescence. Potency, µM (titrated, usually from 57.5 µM), for inactives: at the highest dose activity, negative = inhibition, most hits filed as inhibitors. 0.17% of 330,000 active;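 also: potency is read from the fitted curve at half-maximal effect; 0% = uninhibited 1x PFK enzyme wells and -100% = no-enzyme wells; nearly all actives have a fitted effect of over 60% in size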
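PFK 1.25 nM, F6P 0.5 mM, ATP 0.1 mM, 0.1 M TEA pH 8.0, 5 mM MgCl2, 0.01% Tween20, 0.1% BSA; 45 min RT. ADP-Glo readout. qHTS titration up to 57 uM; curves fitted, compounds curve-classed.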
PI5P4K alpha inh: PI5P4K alpha (human) kinase inhibition; P48426; PI5P4Kalpha enzyme, ADP-Glo luminescence, 60 min; stronger effect = lower value; max response, %; 1.2% of 330,000 active; active = max response of -50% or lower; inconclusive = between -30% and -50%; inactive = -30% or higher; also: value at the top dose of about 77 µM; % is scaled to controls: 0 for no effect and ±100 for the full control effect
Target sequence (P48426 whole entry, looked up): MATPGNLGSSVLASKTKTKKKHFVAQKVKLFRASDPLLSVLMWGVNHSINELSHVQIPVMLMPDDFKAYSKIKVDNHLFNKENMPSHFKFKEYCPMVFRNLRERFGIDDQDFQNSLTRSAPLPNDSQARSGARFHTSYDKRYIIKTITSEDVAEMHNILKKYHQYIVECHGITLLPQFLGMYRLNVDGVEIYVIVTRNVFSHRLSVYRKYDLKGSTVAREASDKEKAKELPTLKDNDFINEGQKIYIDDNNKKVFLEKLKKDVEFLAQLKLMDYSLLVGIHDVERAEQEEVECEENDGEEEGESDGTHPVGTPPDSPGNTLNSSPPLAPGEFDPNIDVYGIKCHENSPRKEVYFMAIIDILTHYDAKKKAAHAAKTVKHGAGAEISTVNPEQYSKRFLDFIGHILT
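qHTS, 1536-well: enzyme/substrate mix, compound by pin tool, 5 microM ATP final; RT 60 min; ADP-Glo reagents 1 (45 min) then 2 (30 min); luminescence.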
PI4K2A inh: blocks human PI4K2A kinase activity. Q9BTU6. purified PI4K2A, ADP-Glo luminescence, 1 h; stronger effect = lower value. activity change, negative = inhibition, % at 76.9 µM. 0.13% of 420,000 active. AID 1346378; in the data active = activity change below about -50%; inconclusive = mostly about -30% to -49%;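 also: -100% = wells without enzyme as full effect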
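ADP-Glo luminescence measured ADP generated by PI4K2A enzyme (4 ug/mL before mixing) with 1.2 mM PI substrate (pre-mix) and 300 microM ATP (pre-mix). Tris pH7.5 buffer with MgCl2, Triton X-100; 1 h reaction at ambient temperature.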
Tb PGK inh: T. brucei PGK inhibition. AID 602233. Potency, µM (top dose mostly 57.5 µM), inactives show at the highest dose activity change, negative = inhibition, actives largely listed as inhibitors. P07378. 0.043% of 380,000 active. PGK/GAPDH coupled, Kinase-Glo luminescence, 60 min; also: potency is read from the fitted curve at half-maximal effect; % is scaled to controls: 0 for no effect and ±100 for the full control effect; nearly all actives have a fitted effect of over 60% in size
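Recombinant glycosomal PGK reaction used 1,3-bisphosphoglycerate generated in-well by GAPDH (100nM final) in 100mM TEA pH 7.6, 5mM MgCl2, 0.01% Tween-20. After 60 minutes at room temperature, ATP was read by Kinase-Glo Plus luminescence end-point.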
Tb PFK KinaseGlo: inhibits T. brucei PFK measured by ATP depletion; shares compounds with Tb PFK inh-1; Tb PFK enzyme, ATP depletion, Kinase-Glo Plus luminescence; Potency, µM (series often up to 57.5 µM), for inactives: at the top dose inhibition; 47% of 1,100 active; AID 504636; calls by dose curve; also: potency is read from the fitted curve at half-maximal effect; nearly all actives have a fitted effect of over 60% in size
Tb PFK inh-2: T. brucei PFK enzyme inhibition, hit validation; AID 504637; Potency, µM (series often up to 57.5 µM), for the others: at the top dose activity change, negative = inhibition, hits mostly inhibitors; purified T. brucei PFK, ADP-Glo luminescence, 45 min; shares compounds with Tb PFK inh-1; 41% of 1,100 active;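 also: potency is read from the fitted curve at half-maximal effect; plate controls were full PFK enzyme control for no effect and no enzyme control for full effect; nearly all actives have a fitted effect of over 60% in size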
* = called active by the depositor; i = inactive; u = inconclusive; x = no result shown. Unless noted, calls follow the shape of the dose curve; as a rule, active = well fitted curve in the direction sought with a large enough effect; inconclusive = small, poorly fitted or top-dose-only effect, or another doubt; inactive = no such curve, though single readings can be large; an effect the other way counts as inactive or inconclusive.

SMILES	Pin1 inhibitor	Tb PFK inh-1	PI5P4K alpha inh	PI4K2A inh	Tb PGK inh	Tb PFK KinaseGlo	Tb PFK inh-2
CC(Cc1ccccc1)NCCn1cnc2c1c(=O)n(C)c(=O)n2C (stereo not drawn)	x	x	x	i	x	x	x
CN1CCN(C(=O)COc2ccc3ccccc3c2)CC1	0%	-1%	2	-1	3%	x	x
C[C@@H]1NCCc2cc(O)c(O)cc21	u	u	-3	1	9%	8.5µM*	u
C=C(C)C(=O)Nc1cccc(C2=NOC3(C2)C[C@H](C(N)=O)N(C(=O)c2ccccc2C(=O)c2ccccc2)C3)c1 (stereo partly drawn)	u	11µM*	-26	-10	u	0.67µM*	0.85µM*
O=[N+]([O-])c1cc(F)c(N2CCCC2)cc1Br	-2%	-1%	0	1	-1%	x	x
O=C(NNc1ccccc1[N+](=O)[O-])Nc1ccc(Cl)c(Cl)c1	-8%	12µM*	9	-2	-10%	u	-16%
NC(=O)CCN1CCN(C(=O)c2ccc3nc(Cc4cccc(Cl)c4)oc3c2)CC1	-14%	u	0	1	-2%	12µM*	27µM*
O=C1CC(=O)N(c2ccc(Cl)cc2)C(=O)N1	u	-5%	-11	-2	-7%	x	x
O=Cc1c(NCc2ccc(Cl)cc2)c2ccccc2[nH]c1=O	-3%	u	-3	2	9%	x	x
COc1ccc2nc(NC(=O)CCNS(=O)(=O)c3ccc4c(c3)oc(=O)n4C)sc2c1	21%	3%	-3	1	i	x	x
COc1cccc(C(=O)CCN[C@@H](C)[C@H](O)c2ccccc2)c1	x	x	x	5	x	x	x
Cc1cc(C)nc(NS(=O)(=O)c2ccc(NC(=O)c3cc(=O)c4ccccc4o3)cc2)n1	-10%	u	-3	2	-8%	-27%	u
CN1CC[C@]23c4c5ccc(OC6OC(C(=O)O)[C@@H](O)C(O)[C@H]6O)c4OC2C(O)C=CC3[C@H]1C5 (stereo partly drawn)	2%	4%	-6	-1	-8%	x	x
O=C1OC(/C(=C\Nc2ccc(F)cc2F)[N+](=O)[O-])c2ccccc21 (stereo not drawn)	x	u	u	0	5%	3%	-1%
O=C(NC(=O)c1c(F)cccc1F)Nc1cc(Cl)c(OC(F)(F)C(F)C(F)(F)F)cc1Cl (stereo not drawn)	x	x	x	1	x	x	x
COc1ccc(C(=O)COC(=O)/C=C/c2ccccc2)c(OC)c1	u	u	-61*	-14	2%	u	-14%
COc1cccc(NC(=O)CCc2nc(-c3ccc(C(C)(C)C)cc3)no2)c1	23%	x	x	4	-1%	x	x
O=C(CCl)c1ccc(Cl)cc1Cl	x	x	x	6	x	x	x
Cc1ccc(N2C(=O)NC(=O)/C(=C\c3cccn3C(C)(C)C)C2=O)cc1	40%	11%	-2	-17	x	x	x
NS(=O)(=O)c1ccc(-c2ccc(C=C3C(=O)NC(=S)NC3=O)o2)cc1	x	-12%	x	x	x	x	x
COc1cc(C=C2C(=O)NC(=O)NC2=O)ccc1O	u	13%	-29	u	-7%	x	x
CCOc1ccc(NC(=O)c2ccc(NC(=O)COC(=O)Cc3ccccc3)cc2)cc1	9%	-2%	-17	-5	i	x	x
CC(=O)c1c(C)nc(-c2ccc(Cl)cc2)nc1N=CN(C)C	13%	2.7µM*	1	5	-8%	9.5µM*	12µM*
COc1ccc(CNCCc2ccc(Cl)cc2Cl)cc1	-2%	0%	-10	4	4%	x	x
NC(=S)/N=C/c1c(O)[nH]c(=O)[nH]c1=O	u	1%	-60*	-14	i	x	x
SMILES	Pin1 inhibitor	Tb PFK inh-1	PI5P4K alpha inh	PI4K2A inh	Tb PGK inh	Tb PFK KinaseGlo	Tb PFK inh-2
FC(F)(F)c1cccc(NC2=NCCCS2)c1	-4%	-1%	-2	4	-1%	x	x
COc1cc(C[C@@H](C)N)c(OC)cc1C	x	x	x	i	x	x	x
NC(N)=NOCCC(N)C(=O)O (stereo not drawn)	x	x	x	6	x	x	x
Cc1ccccc1N1C(=O)NC(=O)/C(=C\c2cc(Br)c(N3CCOCC3)o2)C1=O	u	8%	-75*	-21	-10%	x	x
Cc1cc2c(N)cccc2nn1	u	7.6µM*	u	-16	-1%	6%	-2%
CNS(=O)(=O)c1ccc(-c2ccc(C=C3C(=O)NC(=O)NC3=O)o2)cc1	5%	9%	-20	-13	i	x	x
COc1ccc(/C=N/NC(=O)Cc2ccc(Cl)cc2)cc1OC	-2%	u	0	-9	-9%	u	u
CCOc1cc(C(=O)OCc2ccc([N+](=O)[O-])cc2)ccc1OCC(=O)N1CCOCC1	-2%	u	2	-5	i	15µM*	27µM*
O=c1ccsn1Cc1ccccc1	4%	11µM*	u	-2	-2%	16%	11µM*
Oc1ccc(Cl)c(Cl)c1	-2%	u	21	3	-5%	x	x
COc1ccc(OCC(=O)N2CCN(Cc3cccc(OC)c3OC)CC2)cc1	-6%	x	x	4	2%	x	x
O=[N+]([O-])c1c(Nc2ccc(O)cc2)cc(Cl)c2nonc12	u	u	-24	-16	4%	7.6µM*	u
Cc1ccc(NC(=O)c2ncn(CCCNCCN3CCOCC3)n2)cc1C	2%	x	0	0	2%	x	x
Oc1cc2c(cc1O)C1c3ccc(O)c(O)c3OCC1(O)C2 (stereo not drawn)	u	u	-74*	-10	u	u	0.85µM*
Cn1c(SCC(=O)O)nnc1-c1ccc(NC(=O)c2ccc(Cl)c(Cl)c2)cc1	-5%	u	-9	3	-8%	24µM*	u
Cc1ccc(-c2c[n+](Cc3cccc(Cl)c3)c3n2CCC3)cc1	-4%	u	4	-3	-7%	u	u
CSc1ccc(Cl)c(C(=O)OCC(=O)N2CCN(C(=O)c3ccco3)CC2)c1	-7%	u	-25	-10	-1%	x	x
NC(=O)CN1CC(O)CC1=O (stereo not drawn)	x	x	x	2	x	x	x
ClCc1cccc(Cl)c1	x	x	x	3	x	x	x
Cc1ccc(CN2C(=O)N/C(=C\c3cccn3-c3cccc(C(=O)O)c3)C2=O)cc1	-22%	u	u	-25	u	u	u
COc1ccc(OC)c(CCNCc2c(C(=O)O)c(C)n(Cc3ccc(F)cc3Cl)c2C)c1	0%	x	x	-1	17%	x	x
N#Cc1cc2c(nc1SCC(=O)Nc1ccc(OC(F)(F)F)cc1)C1CCN2CC1	1%	x	x	-5	-4%	x	x
Cc1ccc(NCc2ccc(O)c3ncccc23)cc1	0%	u	u	-1	-10%	18%	-11%

High-throughput results as filed in PubChem.
